Source: ChEMBL document CHEMBL1961873, “Compounds: GSK PKIS; Assays: Nanosyn kinase panel” (2012)
“And” between values parts separate entries of the source, which are not always exact repeats. Equal entries are not always repeated.

Legend:
[1] = molecular target: T1, Muscle, skeletal receptor tyrosine-protein kinase (Homo sapiens) (UniProt O15146); settings: at 1 µM;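 further: reported value is the mean percent inhibition of MuSK kinase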
T1 sequence (whole entry): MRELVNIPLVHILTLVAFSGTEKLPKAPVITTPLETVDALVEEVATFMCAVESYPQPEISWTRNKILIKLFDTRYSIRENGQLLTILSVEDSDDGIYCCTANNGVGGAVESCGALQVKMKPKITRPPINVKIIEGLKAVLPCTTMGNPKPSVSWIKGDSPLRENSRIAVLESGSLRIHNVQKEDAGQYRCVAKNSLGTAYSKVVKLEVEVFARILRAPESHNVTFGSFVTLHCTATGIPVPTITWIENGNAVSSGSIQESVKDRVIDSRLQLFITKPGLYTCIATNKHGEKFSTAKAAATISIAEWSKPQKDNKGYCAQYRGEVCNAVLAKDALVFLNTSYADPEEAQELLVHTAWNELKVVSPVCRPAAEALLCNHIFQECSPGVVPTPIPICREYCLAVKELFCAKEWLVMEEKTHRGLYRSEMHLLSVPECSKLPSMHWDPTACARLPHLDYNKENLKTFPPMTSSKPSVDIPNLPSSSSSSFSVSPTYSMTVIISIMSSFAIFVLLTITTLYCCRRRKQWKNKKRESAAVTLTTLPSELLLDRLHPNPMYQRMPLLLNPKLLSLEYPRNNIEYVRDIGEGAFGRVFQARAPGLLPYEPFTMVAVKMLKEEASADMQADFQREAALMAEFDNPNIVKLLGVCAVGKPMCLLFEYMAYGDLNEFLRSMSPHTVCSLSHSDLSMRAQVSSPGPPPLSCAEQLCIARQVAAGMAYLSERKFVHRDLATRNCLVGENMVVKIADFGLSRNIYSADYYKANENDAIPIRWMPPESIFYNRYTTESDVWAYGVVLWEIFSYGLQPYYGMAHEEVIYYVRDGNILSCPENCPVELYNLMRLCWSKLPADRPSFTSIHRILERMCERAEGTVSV

[2] = molecular target: Platelet-derived growth factor receptor alpha (Homo sapiens) (UniProt P16234); settings: at 0.1 µM
Chain of Platelet-derived growth factor receptor alpha (Homo sapiens) (P16234 whole entry): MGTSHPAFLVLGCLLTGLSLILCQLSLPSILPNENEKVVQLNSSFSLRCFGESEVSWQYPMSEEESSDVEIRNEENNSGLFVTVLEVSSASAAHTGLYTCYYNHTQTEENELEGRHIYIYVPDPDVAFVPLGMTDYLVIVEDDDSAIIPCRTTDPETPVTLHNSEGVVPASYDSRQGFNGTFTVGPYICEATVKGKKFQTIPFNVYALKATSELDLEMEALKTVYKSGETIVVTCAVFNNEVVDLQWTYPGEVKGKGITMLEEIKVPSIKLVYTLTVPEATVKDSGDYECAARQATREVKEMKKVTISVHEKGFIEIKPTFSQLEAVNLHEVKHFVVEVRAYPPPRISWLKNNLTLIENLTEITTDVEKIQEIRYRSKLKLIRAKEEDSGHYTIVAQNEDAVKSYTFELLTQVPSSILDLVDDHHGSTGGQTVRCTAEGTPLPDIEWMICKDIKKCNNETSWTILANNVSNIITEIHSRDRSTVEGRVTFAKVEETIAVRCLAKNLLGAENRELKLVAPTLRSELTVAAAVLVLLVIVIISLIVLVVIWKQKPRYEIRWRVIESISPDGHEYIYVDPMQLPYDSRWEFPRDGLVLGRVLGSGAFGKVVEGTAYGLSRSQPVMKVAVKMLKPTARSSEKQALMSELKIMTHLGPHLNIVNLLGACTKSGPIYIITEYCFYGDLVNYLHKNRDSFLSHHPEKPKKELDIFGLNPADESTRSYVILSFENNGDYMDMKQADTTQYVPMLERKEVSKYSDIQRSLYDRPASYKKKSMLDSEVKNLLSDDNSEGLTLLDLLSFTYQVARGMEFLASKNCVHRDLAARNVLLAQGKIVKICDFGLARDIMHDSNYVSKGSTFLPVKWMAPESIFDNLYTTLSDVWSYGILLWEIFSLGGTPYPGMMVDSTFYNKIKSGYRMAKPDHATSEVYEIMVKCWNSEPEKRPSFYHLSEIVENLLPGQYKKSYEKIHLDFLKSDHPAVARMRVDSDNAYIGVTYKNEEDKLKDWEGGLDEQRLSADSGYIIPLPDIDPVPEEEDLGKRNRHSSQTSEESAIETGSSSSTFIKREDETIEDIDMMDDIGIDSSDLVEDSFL

[3] = molecular target: Platelet-derived growth factor receptor alpha (Homo sapiens) (UniProt P16234); settings: at 1 µM
[4] = system: Platelet-derived growth factor receptor alpha (Homo sapiens), P16234 [D842V]; settings: at 0.1 µM
Chain of Platelet-derived growth factor receptor alpha (Homo sapiens), P16234 [D842V] (P16234 whole entry D842V): as the sequence (P16234 whole entry) above, with D842V counted along it

[5] = system: Platelet-derived growth factor receptor alpha (Homo sapiens), P16234 [D842V]; settings: at 1 µM
[6] = system: Platelet-derived growth factor receptor alpha (Homo sapiens), P16234 [T674I]; settings: at 0.1 µM
Chain of Platelet-derived growth factor receptor alpha (Homo sapiens), P16234 [T674I] (P16234 whole entry T674I): as the sequence (P16234 whole entry) above, with T674I counted along it

[7] = system: Platelet-derived growth factor receptor alpha (Homo sapiens), P16234 [T674I]; settings: at 1 µM
[8] = system: Platelet-derived growth factor receptor alpha (Homo sapiens), P16234 [V561D]; settings: at 0.1 µM
Chain of Platelet-derived growth factor receptor alpha (Homo sapiens), P16234 [V561D] (P16234 whole entry V561D): as the sequence (P16234 whole entry) above, with V561D counted along it

[9] = system: Platelet-derived growth factor receptor alpha (Homo sapiens), P16234 [V561D]; settings: at 1 µM
[10] = molecular target: Platelet-derived growth factor receptor beta (Homo sapiens) (UniProt P09619); settings: at 0.1 µM;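 further: reported value is the mean percent inhibition of the kinase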
Chain of Platelet-derived growth factor receptor beta (Homo sapiens) (P09619 whole entry): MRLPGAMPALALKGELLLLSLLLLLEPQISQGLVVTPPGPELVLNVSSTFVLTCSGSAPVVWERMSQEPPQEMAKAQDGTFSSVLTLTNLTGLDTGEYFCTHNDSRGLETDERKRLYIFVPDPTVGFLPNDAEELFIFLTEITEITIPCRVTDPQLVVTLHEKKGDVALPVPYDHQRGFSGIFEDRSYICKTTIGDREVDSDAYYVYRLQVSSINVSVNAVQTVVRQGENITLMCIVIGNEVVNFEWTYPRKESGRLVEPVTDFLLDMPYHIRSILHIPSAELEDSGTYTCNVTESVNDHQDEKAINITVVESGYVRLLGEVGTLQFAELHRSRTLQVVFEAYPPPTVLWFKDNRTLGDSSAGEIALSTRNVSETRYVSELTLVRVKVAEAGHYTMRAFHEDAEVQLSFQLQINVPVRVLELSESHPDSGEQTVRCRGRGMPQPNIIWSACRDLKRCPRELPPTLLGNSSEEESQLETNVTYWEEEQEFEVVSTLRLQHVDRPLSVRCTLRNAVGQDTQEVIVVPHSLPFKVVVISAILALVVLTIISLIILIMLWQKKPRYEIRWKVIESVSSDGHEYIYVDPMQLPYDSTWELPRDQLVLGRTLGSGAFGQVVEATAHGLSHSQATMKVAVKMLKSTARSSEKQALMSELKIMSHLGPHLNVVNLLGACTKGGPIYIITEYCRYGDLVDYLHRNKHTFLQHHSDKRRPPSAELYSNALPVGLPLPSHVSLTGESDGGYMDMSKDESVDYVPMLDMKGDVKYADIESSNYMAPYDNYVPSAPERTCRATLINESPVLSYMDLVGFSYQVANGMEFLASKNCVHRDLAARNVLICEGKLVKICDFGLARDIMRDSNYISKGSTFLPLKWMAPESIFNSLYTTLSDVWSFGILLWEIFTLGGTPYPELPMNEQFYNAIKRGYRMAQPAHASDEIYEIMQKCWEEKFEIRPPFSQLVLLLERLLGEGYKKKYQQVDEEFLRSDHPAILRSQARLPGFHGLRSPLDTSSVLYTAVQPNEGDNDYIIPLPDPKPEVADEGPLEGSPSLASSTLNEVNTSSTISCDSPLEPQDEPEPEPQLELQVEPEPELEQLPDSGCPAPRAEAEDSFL

Row | SMILES | inhibition [1] | inhibition [2] | inhibition [3] | inhibition [4] | inhibition [5] | inhibition [6] | inhibition [7] | inhibition [8] | inhibition [9] | inhibition [10]
1 | CS(=O)(=O)Nc1ccc(-c2cc(-c3ccccc3)cc(C(N)=O)c2N)cc1 | 5.45% | 5.04% | 12.1% | -0.88% | 1.32% | 3.63% | 9.21% | 3.05% | 5.7% | 4%
2 | Nc1nonc1-c1nc2cnccc2n1C1CC1 | 8.16% and 1.56% | 15.3% and 5.54% | 18.8% and 15.6% | 4.39% and 4.32% | 16.4% and 18.7% | 6.49% and 5.23% | 20.2% and 20.4% | 4.47% and 2.61% | 14% and 12.1% | 10.2% and 2.99%
3 | NS(=O)(=O)c1cccc(N/C=C2\C(=O)Nc3ccccc32)c1 | 12.1% | 7.39% | 26.2% | 4.57% | 15.1% | 9.22% | 46.1% | 5.48% | 31.2% | 4.88%
4 | CS(=O)(=O)CCNCc1ccc(-c2ccc3ncnc(Nc4ccc(OCc5ccccc5)cc4)c3c2)o1 | 1.04% | 4.6% | 10.4% | 3.6% | 3.61% | 3.14% | 4.61% | 5.39% | 7.8% | 3%
5 | CCOc1ccc2c(-c3ccnc(Nc4cc(OC)cc(C(F)(F)F)c4)n3)cnn2n1 | 5.37% | 6.45% | 30% | 2.97% | 18.4% | 2.28% | 8.05% | 6.9% | 33.4% | 7.05%
6 | Fc1ccc(Nc2nccc(-c3c(-c4ccc(C(F)(F)F)cc4)nn4ncccc34)n2)cc1F | 2.81% | 8.86% | 7.72% | – | 4.26% | 4.35% | 6.66% | 3.46% | 2.39% | 2.15%
7 | N#Cc1cccc(Nc2ncc(-c3ccccc3)o2)c1 | 2.86% | 5.63% | 17% | 1.11% | 3.47% | 6.26% | 36.3% | 16.2% | 36.8% | 7.37%
8 | CCCNc1cccc(-n2ncc3c(N/N=C/c4ccncc4)ncnc32)c1 | 49.9% | 29.4% | 78.4% | 16.3% | 71% | 11.7% | 38.2% | 15.3% | 68.4% | 27.1%
9 | Cn1c(-c2nonc2N)nc2cnccc21 | 5.28% | 2.63% | 7.48% | 2.81% | 4.99% | 4.72% | 6.95% | 1.45% | 3.93% | 1.55%
10 | CNC(=O)c1ncccc1Nc1nc(Nc2cc3c(cc2OC)CCCN3C(=O)CN(C)C)nc2[nH]ccc12 | 16.7% | 10.7% | 20.6% | 3.17% | 7.19% | 5.75% | 6.87% | 3.32% | 9.94% | 7.26%
11 | COc1ccc(-c2nn3ncccc3c2-c2ccnc(Nc3ccc(F)c(F)c3)n2)cc1 | 3.15% | 14.7% | 17.7% | – | 8.96% | 10.3% | 11.2% | 7.34% | 11.3% | 9.04%
12 | FC(F)(F)CNc1nccc(-c2cnn3ncccc23)n1 | -2.34% | 0.78% | 10.1% | – | 4.9% | 1.52% | 4.54% | 0.59% | 2.85% | 2.11%
13 | COC(=O)Nc1nc2cc(Oc3ccc(NC(=O)Nc4ccccc4)cc3)ccc2[nH]1 | 2.88% | 38.5% | 66.6% | 0.57% | 5.23% | 53% | 93.9% | 62.7% | 84.8% | 7.12%
14 | c1cnn2ncc(-c3ccnc(NCCCN4CCOCC4)n3)c2c1 | 0.6% | 5.5% | 6.66% | 0.88% | 3.59% | 3.47% | 5.82% | 3.16% | 2.82% | 0.52%
15 | Nc1nccc(-c2c(-c3ccc(F)cc3)ncn2C2CCNCC2)n1 | 4.78% and 1.25% | 1.26% and 2.55% | 32.6% and 7.91% | 3.48% and 2.03% | 9.35% and 6.11% | -2.56% and 3.91% | 1.13% and 1.39% | 4.62% and 3.92% | 19.5% and 6.51% | 3.91% and 1.3%
16 | COc1c(C(N)=O)cc(-c2ccc(Cl)cc2)cc1-c1ccc(S(N)(=O)=O)cc1 | 7.45% | 3.49% | 9.97% | 2.3% | 2.99% | 2.39% | 4.51% | 3.68% | 5.56% | 2.5%

Row | SMILES | inhibition [1] | inhibition [2] | inhibition [3] | inhibition [4] | inhibition [5] | inhibition [6] | inhibition [7] | inhibition [8] | inhibition [9] | inhibition [10]
17 | Cc1cc(O)cc(C)c1/C=C/c1cncc(C(N)=O)c1 | 3.91% | 13% | 39.4% | 3.88% | 16.3% | 4.15% | 4.33% | 21% | 55.5% | 9.04%
18 | CN(c1ccc(NC(=O)NCCN2CCOCC2)cc1)c1ccnc(Nc2ccc(CS(C)(=O)=O)cc2)n1 | 8.61% | 51.8% | 84.4% | 2.7% | 28.6% | 63.9% | 95% | 61.6% | 90.1% | 33.7%
19 | CS(=O)(=O)CCNCc1ccoc1-c1ccc2ncnc(Nc3ccc(OCc4ccccc4)cc3)c2c1 | 3.07% | 7.98% | 15.1% | -0.69% | 2.14% | 4.43% | 8.96% | 1.67% | 7.53% | 0.39%
20 | Nc1ncnc2occ(-c3ccc(NC(=O)Nc4cc(C(F)(F)F)ccc4F)cc3)c12 | 94.1% and 97.6% | 80.4% and 68.5% | 93.4% and 90.3% | 17% and 8.08% | – | 75.6% and 72.8% | 97.9% and 83% | 88.8% and 81.8% | 97.9% and 96.5% | 48.5% and 28.9%
21 | CS(=O)(=O)CCNCc1ccc(-c2ccc3ncnc(Nc4ccc(OCc5cccc(C(F)(F)F)c5)cc4)c3c2)o1 | 9.15% | 9.67% | 15.9% | 0.59% | 1.85% | 5.53% | 12.3% | 4.16% | 14.6% | 7.32%
22 | NC(=O)c1ccc2c(-c3ccnc(NCCCO)n3)c(-c3ccc(F)cc3)nn2c1 | 2.08% | 5.5% | 16.9% | 4.25% | 8.75% | 6.06% | 6.59% | 4.18% | 14.3% | 4.83%
23 | O=C(O[C@H]1CN[C@H](C#Cc2cc3ncnc(Nc4ccc(OCc5cccc(F)c5)c(Cl)c4)c3s2)C1)N1CCOCC1 | 2.35% | 7.9% | 14.3% | 2.95% | 4.82% | 8.66% | 9.57% | 8.32% | 3.92% | 1.59%
24 | CCN1CCC(C(=O)Nc2n[nH]c3nnc(-c4cccc(F)c4F)cc23)CC1 | 4.59% | 0.87% | 3.69% | 1.64% | 2.59% | 2.94% | 7.18% | -0.48% | 0.89% | 3.08%
25 | COc1cccc(-n2ncc3c(N/N=C/c4ccc(C(=O)NCCN(C)C)cc4)ncnc32)c1 | 80.3% | 42.3% | 74.1% | 55.7% | 88.8% | 20.5% | 78.5% | 44% | 85.5% | 62.4%
26 | CNC(=O)c1cncc(/C=C/c2ccccc2C)c1 | 3.97% | 11.8% | 17.8% | 3.85% | 5.79% | 4.91% | 5.69% | 4.75% | 17% | 6.6%
27 | COc1cc2c(cc1Nc1nc(Nc3cccc(F)c3C(N)=O)c3cc[nH]c3n1)N(C(=O)CN1CCN(C(C)C)CC1)CC2 | 8.69% | -1.51% | 15.2% | -0.49% | 1.55% | 2.01% | 2.59% | -0.47% | 11.6% | 1.46%
28 | CC1=C(C(=O)Nc2ccc3[nH]ncc3c2)C(c2ccc(F)cc2)N=C(c2ccc(C(F)(F)F)nc2)N1 (stereo unspecified) | 5.28% | 6.34% | 8.66% | 2.97% | 3.35% | 3.34% | 4.17% | 3.03% | 3.17% | 1.04%
29 | CCn1c(-c2nonc2N)nc2cncc(C(=O)NCCNC)c21 | -0.23% | 5.61% | 14.2% | 4.53% | 7.01% | 3.41% | 11.4% | 3.13% | 5.82% | 16.2%
30 | CN1CCC(n2cnc(-c3ccc(F)cc3)c2-c2ccnc(NCCO)n2)CC1 | 3.41% | 13.6% | 14.4% | 5.63% | 8.15% | 7.46% | 9.01% | 7.95% | 3.97% | 8.62%
31 | N#Cc1ccc2c(-c3ccnc(NC4CC4)n3)c(-c3ccc(F)cc3)nn2c1 | -0.28% | 2.76% | 11.6% | -0.1% | 6.91% | 6.42% | 6.15% | 1.97% | 8.16% | 2.34%
